AmpC detergent – blocks E. coli AmpC beta-lactamase in detergent assay; P00811; AmpC hydrolysis of nitrocefin, absorbance 480 nm, 0.01% Triton; Potency, µM (series often up to 114 µM), most hits filed as inhibitors; hit rate 0.041% among 370,000; AID 485294; note: nearly all actives have a fitted effect of over 25% in size
Target sequence (P00811 whole entry, looked up): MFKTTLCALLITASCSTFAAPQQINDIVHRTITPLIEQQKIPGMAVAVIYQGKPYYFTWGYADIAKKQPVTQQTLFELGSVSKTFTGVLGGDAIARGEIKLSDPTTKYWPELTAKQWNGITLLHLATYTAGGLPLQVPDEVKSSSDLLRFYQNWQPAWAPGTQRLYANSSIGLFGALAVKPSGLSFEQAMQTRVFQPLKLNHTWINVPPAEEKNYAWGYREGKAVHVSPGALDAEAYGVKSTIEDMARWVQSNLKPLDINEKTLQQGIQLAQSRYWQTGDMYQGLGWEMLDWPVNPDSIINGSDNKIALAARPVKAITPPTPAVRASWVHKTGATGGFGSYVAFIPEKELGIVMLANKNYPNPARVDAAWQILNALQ
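AmpC (5.3 nM in the dispensed reagent) in 20 mM phosphate pH 7.0 with 0.01% (detergent screen) or 0.0001% Triton X-100 was preincubated with compounds for 15 min at room temperature. Nitrocefin was then added from an 800 uM solution, and hydrolysis was followed at 480 nm.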
SARS PLpro yeast – SARS-CoV PLP inhibition in yeast; S. cerevisiae expressing SARS-CoV PLpro, growth rescue; Potency, µM (highest dose often 32.9 µM), actives largely listed as activators; hit rate 0.19% among 330,000; AID 485353; calls by dose curve; note: nearly all actives have a fitted effect of over 55% in size
AmpC inh no detg – AmpC beta-lactamase inhibition without detergent. Potency, µM (top dose mostly 57.1 µM), most hits filed as inhibitors. AID 485341. hit rate 0.52% among 330,000. AmpC nitrocefin hydrolysis, absorbance 480 nm, 0.0001% Triton. P00811; note: nearly all actives have a fitted effect of over 20% in size
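20 mM phosphate pH 7.0 + 0.01% (detergent screen) or 0.0001% Triton X-100; 5.3 nM AmpC reagent; cpd preinc 15 min RT; nitrocefin (800 uM stock) to start; A480 q20 s × 4 min; Activity was normalised to no-enzyme and no-compound control wells.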
AMA1 RON2 block – AMA1-RON2 (P. falciparum) interaction inhibition; AlphaScreen AMA1-biotinylated RON2 peptide binding; AID 720542; hit rate 0.2% among 360,000; Potency, µM (series often up to 58.2 µM), usual class: inhibitors; note: nearly all actives have a fitted effect of over 45% in size
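AMA1 (3D7) with his tag at 25 nM final met compounds first, then biotinylated RON2 peptide at 25 nM; detection used donor plus acceptor beads, 10 µg/mL apiece, read by AlphaScreen after 30 min at room temperature.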
Shiga toxin inh – blocks Shiga toxin action in Vero cells. inhibition, % at 38.7 µM. Vero cells, Shiga toxin protein synthesis inhibition reporter. hit rate 9.2% among 290,000; in the data active = inhibition mostly above about 28%, no sharp cut-off; inactive = mostly below about 43%
Cycloheximide cs – affects cycloheximide protein synthesis inhibition readout, counter-screen; cell reporter, cycloheximide protein synthesis inhibition counterscreen; max response, %; AID 2314; hit rate 12% among 300,000; in the data active = max response mostly above about 13%, no sharp cut-off; inactive = mostly below about 14%; note: read at 38.3 µM for the half of the compounds with a filed dose
Large screens that a line does not name were inactive. The sample as a whole holds a higher share of hits than the screen did. Unless noted, calls come from the whole dose curve; as a rule, active = well fitted curve in the direction sought with a large enough effect; inconclusive = small, poorly fitted or top-dose-only effect, or another doubt; inactive = no such curve, though single readings can be large; an effect the other way counts as inactive or inconclusive.

O=C(CCCNS(=O)(=O)c1cccs1)N1CCN(c2ccc(F)cc2)CC1	none
Cn1ncc2c1ncn1nc(COc3ccc4ccccc4c3)nc21	Cycloheximide cs 40
COc1ccc(C2Nc3ccccc3C(=O)N2Cc2ccccc2)cc1COc1ccc(Cl)cc1Cl (configuration not stated)	none (no result: AMA1 RON2 block, Shiga toxin inh, Cycloheximide cs)
C[C@H](NCCc1ccc(O)cc1)[C@H](O)c1ccc(O)cc1	none (no result: SARS PLpro yeast, Shiga toxin inh, Cycloheximide cs)
NCC(=O)NCC(=O)NC[C@H]1O[C@@H](n2ccc(=O)[nH]c2=O)[C@H](O)[C@@H]1O	none (no result: AmpC detergent, SARS PLpro yeast, AmpC inh no detg, Shiga toxin inh, Cycloheximide cs)
O=C(Nc1nc2ccccc2[nH]1)C1CCC1	Shiga toxin inh 108, Cycloheximide cs 42
CC(=O)Nc1ccc(S(=O)(=O)Nc2ccc(S(=O)(=O)N3CCCCCC3)cc2)cc1	AmpC inh no detg 20µM
CC1(C)CC(=O)C(C=Nc2ccc3[nH]ncc3c2)=C(O)C1	Shiga toxin inh 33, Cycloheximide cs 37
O=C(O)c1cc(-c2ccccc2Cl)n[nH]1	none
NC(=Nc1ccc(Cl)cc1)c1ccccc1	Cycloheximide cs 26
CCOc1cc(/C=C(/C#N)c2nc3ccccc3[nH]2)ccc1Oc1ccc([N+](=O)[O-])cn1	Cycloheximide cs 11
COc1ccc(-c2csc(Nc3ncccn3)n2)cc1C	Shiga toxin inh 48, Cycloheximide cs 31
C(=N\N1CCN(Cc2ccccc2)CC1)/c1cccnc1	AMA1 RON2 block inconclusive
CCC(=O)Nc1cccc(NC(=S)NC(=O)c2ccccc2Cl)c1	Cycloheximide cs 25
O=C1NC2(CCCCC2)N(C(=O)c2ccccc2)C2=C1CCCC2	none
O=C1C(C=NCc2ccco2)=C(O)c2ccccc21	AmpC detergent inconclusive, Shiga toxin inh 78.8, Cycloheximide cs 25.2
Cc1cc(C(=O)COC(=O)c2ccc(O)cc2)c(C)n1-c1ccccc1F	Shiga toxin inh 107, Cycloheximide cs 42
Cc1ccc(Cc2nc(-c3ccccn3)no2)cc1	Shiga toxin inh 69, Cycloheximide cs 41
Cc1cccc(Cn2cc(C(=O)Nc3cc(F)ccc3F)ccc2=O)c1	none (no result: SARS PLpro yeast, AmpC inh no detg, AMA1 RON2 block, Shiga toxin inh, Cycloheximide cs)
CC(=O)N1CCC(C(=O)Nc2ccc(S(=O)(=O)N3CCC(C)CC3)cc2)CC1	none
CC(C)Nc1ccc(Nc2ccnc3cc4ccccc4cc23)cc1	AMA1 RON2 block 7.9µM
COc1ccc2cc(C(=O)C3CCCN(C(=O)c4cccnc4)C3)ccc2c1 (configuration not stated)	none
COc1ccc2oc(-c3ccncc3)cc(=O)c2c1	none (no result: AmpC detergent, SARS PLpro yeast, AmpC inh no detg, Shiga toxin inh, Cycloheximide cs)
COc1ccc(/C(C)=N/Nc2nc(C)c(C(C)=O)s2)cc1	Shiga toxin inh 65, Cycloheximide cs 12
c1ccc(SCc2nc3ccccc3s2)nc1	Shiga toxin inh 81, Cycloheximide cs 33
CC(=O)c1cccc(NS(=O)(=O)c2ccc(N/C=C\C(=O)c3ccc(F)cc3)cc2)c1	SARS PLpro yeast inconclusive, Shiga toxin inh 122, Cycloheximide cs 37
Cc1ccc(CN2CCN(/N=C\c3cccc([N+](=O)[O-])c3)CC2)cc1	AMA1 RON2 block 14.1µM
Cc1c(C(=O)NCc2cccnc2)sc2nc(-c3ccccc3)cn12	AmpC detergent inconclusive, Shiga toxin inh 31, Cycloheximide cs 24
COC(=O)c1ccc(NC(=O)Nc2cccc(F)c2)cc1	Shiga toxin inh 86.0, Cycloheximide cs 53.8
CCOC(=O)C1(Cc2ccccc2C)CCCN(C(=O)CCC(=O)OC)C1 (configuration not stated)	none
COc1cccc(CN(CC2CCCO2)C(=O)c2cc3ccccc3oc2=O)c1 (configuration not stated)	Shiga toxin inh 77, Cycloheximide cs 44
CCOc1ccc(Nc2c3c(nc4ncnn24)CC(C)CC3)cc1 (configuration not stated)	none
COc1ccc(C2CC(=O)c3sc(NC(C)=O)nc3C2)cc1 (configuration not stated)	Shiga toxin inh active, Cycloheximide cs 20
CSc1cccc(NS(=O)(=O)c2ccc(C(C)=O)cc2)c1	none
Cc1cc(C(=O)NCC2CCCCC2)ccc1[N+](=O)[O-]	Shiga toxin inh 84, Cycloheximide cs 24
O=C(CSc1nnc(-c2cccnc2)s1)Nc1cccc(C(=O)O)c1	AmpC detergent inconclusive
COc1ccc(NC(=O)/C(Cl)=C(/Cl)S(=O)(=O)Cc2ccccc2)cn1	Shiga toxin inh 100.5, Cycloheximide cs 46.4
O=S(=O)(c1ccccc1)[C@@]1(c2ccccc2)C[C@@H]2ON=C(c3cccc(-c4ccccc4)c3)[C@@H]2C1	none (no result: Shiga toxin inh, Cycloheximide cs)
O=C(NCc1ccc2c(c1)OCO2)c1ccc(Br)s1	Cycloheximide cs 12
c1ccc(C2=Nc3ccccc3SC2c2nc3ccccc3[nH]2)cc1 (configuration not stated)	Shiga toxin inh 87, Cycloheximide cs 36 (no result: SARS PLpro yeast, AmpC inh no detg, AMA1 RON2 block)
Cc1ccc2nc(-c3ccsc3)c(NC3CCCC3)n2c1	Shiga toxin inh 51
COc1ccc(OC)c(NC(=O)CSc2nc3n[nH]c(C)c3c(=N)n2-c2cccc(Cl)c2C)c1	Cycloheximide cs 25
CSc1ccc(CCNC(=O)C2CCN(c3nc4ccccc4nc3C(F)(F)F)CC2)cc1	none (no result: SARS PLpro yeast, AmpC inh no detg, AMA1 RON2 block, Shiga toxin inh, Cycloheximide cs)
COc1ccc(CCN(C)C(=O)c2ccc(COc3ccccc3)o2)cc1OC	none
Cc1cc(C)nc(SC(C)C(=O)O)n1 (configuration not stated)	none
CCOC(=O)c1cccc(NC(=O)c2ccco2)c1	Shiga toxin inh 28.0, Cycloheximide cs 40.8
O=Cc1ccc(N2Cc3ccccc3C2)cc1	AmpC detergent inconclusive, Shiga toxin inh 57, Cycloheximide cs 18
COc1ccc(C(=O)OCC(=O)Nc2ccc(Cl)cn2)cc1	none
CSc1nnc(NC(=O)c2nc(S(=O)(=O)Cc3ccccc3F)ncc2Cl)s1	Shiga toxin inh 36, Cycloheximide cs 51
Oc1ccc(NCc2cccc(OCc3ccccc3)c2)cc1	Cycloheximide cs 21.6
Cc1ccc(/C=c2/sc3nnc(-c4ccccc4Cl)n3c2=O)o1	AmpC detergent inconclusive
CCc1ccccc1NC(=O)C1CCCN(c2nn3c(=O)cc(C)nc3s2)C1 (configuration not stated)	none
COc1cc(C)ccc1OCc1cc(C(=O)N2CCCCCC2)no1	AmpC detergent inconclusive, Shiga toxin inh 64, Cycloheximide cs 30
Cc1c(C(=O)OCC(=O)N2CC(C)CC(C)C2)oc2ccccc12 (configuration not stated)	AmpC detergent inconclusive (no result: Shiga toxin inh, Cycloheximide cs)
COc1ccc(CC(=O)c2ccc(OC)c(OC)c2C)cc1OC	Shiga toxin inh 56, Cycloheximide cs 23
CCc1ccc(NC(=O)CCc2c(C)nn(-c3ccc(N4CCOCC4)nn3)c2C)cc1	Shiga toxin inh 45, Cycloheximide cs 42
COc1ccc(NC(=O)Nc2nnc(-c3ccco3)s2)cc1	AmpC detergent inconclusive, Shiga toxin inh 59, Cycloheximide cs 34
Cc1ccc(Nc2nc3ccccc3c(=O)s2)cc1	none
CCOc1ccc(NC(=O)Nc2ccc(NC(C)=O)cc2)cc1	none
Cc1nc(-c2ccc(C(F)(F)F)cc2)sc1C(=O)NN	Cycloheximide cs 15
Cc1ccc(SC/C(O)=C(\C#N)c2nc3ccccc3s2)cc1	none
CC(=O)NCCC(=O)Nc1nc(-c2c[nH]c3ccccc23)cs1	AmpC detergent inconclusive

Bioassay records as filed in PubChem BioAssay.
